# In the library only some 14% were active in any assay of this set; here they are far more common.
# Sm TGR inh: S. mansoni TGR enzyme inhibition; Q962Y6; purified TGR, DTNB reduction, TNB absorbance 405 nm; Potency, µM (titrated, usually from 114 µM), for inactives: at the highest dose activity change, negative = inhibition, most hits filed as inhibitors; actives 3% (n = 360,000); AID 485364; further: potency means the concentration at half of the fitted maximal effect; nearly all actives have a fitted effect of over 60% in size
#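 TGR 20 nM + NADPH 100 uM (dispensed conc.), cpd preinc 15 min RT; start with NADPH (500 uM addition) then DTNB (15 mM addition). Kinetic TNB absorbance, 405 nm filter. Four-parameter Hill fit across titration.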
# Pf growth 96h: P. falciparum growth inhibition at 96 hours. P. falciparum luciferase reporter growth, 96 h. Potency, µM (series often up to 28.7 µM), without a hit: at the highest dose activity change, negative = inhibition, most hits filed as inhibitors. actives 6.9% (n = 320,000). AID 504834; further: potency means the concentration at half of the fitted maximal effect
#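 Parasite growth measured via integrated firefly luciferase reporter in P. falciparum. Infected erythrocytes at 2% hematocrit, 0.05% parasitemia final were treated 96 hours at 37 C under 5% CO2, and luminescence was read.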
# Pf growth 48h: inhibits P. falciparum growth in the first generation, 48 h; P. falciparum luciferase growth in erythrocytes, 48 h; Potency, µM (highest dose often 28.7 µM), without a hit: at the highest dose activity change, negative = inhibition, most hits filed as inhibitors; actives 5.9% (n = 310,000); further: potency means the concentration at half of the fitted maximal effect
#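 Compounds are pin-transferred into medium, infected erythrocytes (2% hematocrit, 0.1% parasitemia final) are added, and plates sit one parasite generation at 37 C in 5% CO2. Detection reagent is then added and luminescence measured.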
# HCMV antiviral: inhibitors of human cytomegalovirus | AID 1259415 | activity change, negative = inhibition, % at 57.5 µM | actives 4.5% (n = 410,000) | HFF cells, HCMV-luciferase reporter, 72 h; hits give low values; in the data active means activity change below about -60%; inconclusive means no clear call, values can overlap the other calls; inactive means above about -39%
#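 After 16 h attachment at 37C, HFF cells received test compound and HCMV-luciferase (1 PFU/cell); reporter luminescence read 72 h later, data normalized against buffer-only and known inhibitor Salinomycin.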
# Giardia FBPA inh: blocks Giardia fructose-bisphosphate aldolase activity; Potency, µM (top dose mostly 59.6 µM), without a hit: at the highest dose activity, negative = inhibition, usual class: inhibitors; purified Giardia FBPA; AID 2451; actives 0.71% (n = 290,000); A8B2U2; further: potency means the concentration at half of the fitted maximal effect; nearly all actives have a fitted effect of over 55% in size
# Target sequence (A8B2U2 whole entry, looked up): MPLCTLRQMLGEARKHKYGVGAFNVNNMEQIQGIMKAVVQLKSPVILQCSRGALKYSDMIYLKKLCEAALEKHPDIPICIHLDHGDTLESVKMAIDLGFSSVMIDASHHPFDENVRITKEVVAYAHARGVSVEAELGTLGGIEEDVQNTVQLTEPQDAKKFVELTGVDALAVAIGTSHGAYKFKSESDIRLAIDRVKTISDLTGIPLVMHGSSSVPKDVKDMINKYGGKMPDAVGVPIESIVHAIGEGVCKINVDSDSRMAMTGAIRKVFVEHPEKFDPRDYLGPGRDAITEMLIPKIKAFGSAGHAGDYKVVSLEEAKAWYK
#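 40 nM FBPA preincubated 10 min at RT with compound (up to 57.5 uM final), then substrate plus GAPDH/TPI/NAD/arsenate coupling and diaphorase/resazurin added. Fluorescence read after 20 min at RT, 525/598 nm.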
# The depositor's hits bear a star; ? = inconclusive; / = no result given; [ ] = remark or other dose. Unless noted, the call rests on the fitted dose curve; in most records, active means well fitted curve in the direction sought with a large enough effect; inconclusive means small, poorly fitted or top-dose-only effect, or another doubt; inactive means no such curve, though single readings can be large; an effect the other way counts as inactive or inconclusive. On the % scale 0 is the no-effect control and ±100 the full control effect.
SMILES,Sm TGR inh,Pf growth 96h,Pf growth 48h,HCMV antiviral,Giardia FBPA inh
CCCS(=O)(=O)c1c(S(=O)(=O)CCC)c2c(C(N)=O)cccn2c1C(=O)c1ccc(F)cc1,-15%,14%,8%,-36,1%
Cc1ccc(NC(=O)COc2ncnc3c(Cl)cc(Cl)cc23)cc1[N+](=O)[O-],4.5µM*,72%,36%,2,2%
C[C@]12c3[nH]c4ccccc4c3CCN1C(=O)C(CC(=O)NCC13CC4CC(CC(C4)C1)C3)C[C@@H]2C(=O)N1CCCCC1 (some centres undefined),/,/,/,-76*,/
CCOc1cc(CN2CCN(c3cccc(C(F)(F)F)c3)CC2)ccc1OC,0%,?,/,31,?
Cc1cc(C(=O)N/N=C2\CC(=O)CC(C)(C)C2)c(C)n1-c1ccc(F)cc1,?,?,?,-64*,0%
C[C@]12CCC3C(CC[C@]4(O)CC(O)CC[C@@]34C=O)[C@]1(O)CCC2C1=CC(=O)OC1 (some centres undefined),/,/,/,/,4%
Cc1cccc(-c2nc3c(c(=O)c4ccccc4n3C)c(=O)n2-c2ccccc2)c1,-10%,1.7µM*,1.7µM*,3,0%
O=C(NCc1ccccc1)C(c1ccccc1)n1c(C2CC2)nc2ccccc21 (centres undefined),/,/,/,30,/
CCN(CCCNC(=O)c1cn(CC)c2ccc(S(=O)(=O)N(C)C)cc2c1=O)c1cccc(C)c1,-11%,170%,?,-3,-21%
CCOc1ccc2nc(SCC(=O)N(CCOC)c3c(N)n(Cc4ccccc4)c(=O)[nH]c3=O)[nH]c2c1,2%,-22%,?,17,/
Cc1ccc2c(C)c3ccc4ccccc4c3c[n+]2c1,/,/,/,-95*,/
COc1ccc(N(C(=O)CCl)C(C)(C(=O)Nc2c(C)cccc2C)c2ccccn2)cc1 (centres undefined),2%,?,4.7µM*,/,-7%
CCOC(=O)[C@@H]1[C@H]2COc3ccccc3[C@H]2N2C(=O)N(c3ccc(OC)cc3)C(=O)[C@]12C,-21%,?,-15%,-26,-9%
COC(=O)c1ccc(CSc2nc(N3CCOCC3)c3c(c2C#N)CC(C)(C)OC3)o1,7%,157%[5.75 µM],8.3µM*,17,-26%
CC(CCc1ccco1)NC(=O)Cn1ncc2c1-c1ccccc1OC2 (centres undefined),50µM*,6%,-14%,-16,-3%
C/C(=N\N1CCCCC1c1cccnc1)c1c(O)n(C2CCCCC2)c(=S)[nH]c1=O (centres undefined),-11%,3.3µM*,9.3µM*,-103*,-4%
CN(C)Cc1cc(C(C)(C)c2ccccc2)ccc1O,/,/,/,-5,/
CC(=O)Oc1c(I)cc(I)cc1C(=O)Nc1ccc(Cl)cc1,2%,?,-6%,-99*,/
CC1(C)Cc2c(C#N)c(N3CCN(C(=O)c4ccco4)CC3)nc(-c3ccco3)c2CS1,2.8µM*,?,4.7µM*,18,-29%
CC(=O)c1cccc(NCC(=O)Nc2cc(S(=O)(=O)N3CCCCC3)ccc2C)c1,1%,10µM*,?,-35,/
COc1ccc(CCNC(=O)COc2nsnc2N2CCOCC2)cc1OC,4%,?,1.9µM*,-11,7%
O=c1c(-c2ccco2)[n+]([O-])c2ccccc2n1OCc1ccccc1F,?,?,/,-30,0%
Cc1ccc(S(=O)c2ccc(NC(=O)C3CC3)cc2C#N)cc1 (centres undefined),0%,-15%,?,-66*,10%
FC(F)(F)c1ccc(C2[C@H]3CN(CC4CCCCC4)[C@H](c4ccccc4)C34CC2(c2ccccc2)C4)cc1 (some centres undefined),/,/,/,/,0%
Cc1cccc(NC(=O)c2cc(S(=O)(=O)N(C)c3ccc(F)cc3)ccc2Cl)n1,-14%,0.37µM*,0.33µM*,-28,/
SMILES,Sm TGR inh,Pf growth 96h,Pf growth 48h,HCMV antiviral,Giardia FBPA inh
COc1ccccc1NC(=O)CSc1nnc(NC(=O)Nc2ccc(C)cc2)s1,-6%,/,/,-86*,/
COc1cc(CN2CCN(c3ncccn3)CC2)cc(OC)c1,-3%,?,18%,13,?
O=C(c1ccccc1F)N1CCN(S(=O)(=O)c2ccc(S(=O)(=O)N3CCCCC3)cc2)CC1,-25%,31%,14%,-8,-4%
CC(=O)OC1[C@H](Oc2c(O)c(C)c3c4c2[C@@H](C)CC[C@@H]4[C@@H](C)C[C@@H]3C=C(C)C)OC[C@@H](O)[C@@H]1O (some centres undefined),/,/,/,2,/
CCOC(=O)Cn1cc(/C=C/[N+](=O)[O-])c2ccccc21,/,49%,?,-74*,-18%
CN(c1ncnc(N)c1[N+](=O)[O-])C1CCCCC1,6%,20%,32%,-94*,-7%
N#Cc1nc(COc2ccccc2)oc1N1CCC(Cc2ccccc2)CC1,-2%,-1%,9.3µM*,-25,-5%
CN(C)c1ccc(/C=N/NC(=O)c2ccc3c(c2)OCO3)cc1,-10%,214%,41%,-66*,-5%
CC(Sc1nc2ccccc2c(=O)n1CC1CCCO1)C(=O)N(C)Cc1ccccc1 (centres undefined),8%,10µM*,?,-36,/
COc1ccc(/C(C)=N/NC(=O)CNC(=O)C(c2ccccc2)c2ccccc2)c(OC)c1,0%,-18%,-9%,-33,4%
O=C(N/C(=C\c1ccco1)C(=O)N1CCCC1CO)c1ccccc1 (centres undefined),35µM*,0%,7%,-18,2%
Cc1nc2ccc(NS(=O)(=O)c3ccc(Br)cc3)cc2s1,-5%,?,-7%,-60*,/
COC(=O)CC(NS(=O)(=O)c1cccs1)c1ccccc1Cl (centres undefined),1%,-2%,8%,-5,-19%
Cc1cc(S(=O)(=O)NC(C)C)ccc1OCC(=O)N1CCN(Cc2ccc3c(c2)OCO3)CC1,-12%,8%,?,-84*,4%
CCN(CC)S(=O)(=O)c1ccc(N2CCCC2)c(NC(=O)Cc2c(F)cccc2Cl)c1,0%,-25%,1%,-12,/
CC(C)CNCC(=O)N1c2ccccc2Sc2ccccc21,4%,?,?,-71*,?
O=C(O)CCc1nc(-c2cccs2)no1,7%,?,18%,10,6%
Cc1nc2ccccc2c(=O)n1NC(=O)c1ccc(Cl)c(Cl)c1,-24%,?,32%,3,12%
COc1ccccc1NS(=O)(=O)c1cc(NC(=O)c2cc(F)c(F)c(F)c2F)ccc1N1CCOCC1,/,/,/,-16,/
CCOC(=O)CC1(CCc2ccccc2)Oc2ccccc2O1,/,/,/,-21,/
C=C(c1ccccc1)[C@H](C#N)C1CCCC1,/,/,/,15,/
O=C(CCCN1C(=O)/C(=C/c2cccs2)SC1=S)Nc1cccc(O)c1,13%,24%,?,-100*,-2%
CCCCCC(=O)Nc1ccc(-c2nnc3n2CCCCC3)cc1,-12%,?,?,-2,/
COc1cccc(NC(=O)CCC2CCN(C(=O)c3scnc3C)CC2)c1,-2%,49%,6%,20,/

# Screening data as filed in PubChem BioAssay.
